PubChem BioAssay (NCI)
The panel holds about 79,000 compounds, 15% with a hit somewhere; the sample as a whole holds those more often. A number with no mark means an inactive call. Calls of active or inactive are those of the source. No stated cut-off is given here; in the data, active means growth inhibition above about 70%; inactive means the rest.

Legend:
[1] = NCI Yeast Anticancer Drug Screen. Data for the rad50 strain (AID 155);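 further: 0% = growth of vehicle-only cultures of the same strain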; settings: S. cerevisiae rad50 strain growth inhibition, stronger effect = higher value
In short: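 Relative growth inhibition (compound vs vehicle) was measured in yeast with a defined repair-gene alteration.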

[2] = NCI Yeast Anticancer Drug Screen. Data for the mec2-1 strain (AID 157); settings: S. cerevisiae mec2-1 strain, stronger effect = higher value
In short: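 Strain: mec2-1 (DNA repair/cell cycle alteration). Compound exposure, then growth measured; inhibition expressed relative to vehicle.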

[3] = NCI Yeast Anticancer Drug Screen. Data for the sgs1 mgt1 strain (AID 161);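 further: 0% = growth of cultures given vehicle only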; settings: S. cerevisiae sgs1 mgt1 strain, stronger effect = higher value
In short: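 Genetically altered yeast, compound exposure, growth inhibition relative to vehicle.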

[4] = NCI Yeast Anticancer Drug Screen. Data for the cln2 rad14 strain (AID 165);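 further: 0% = growth equal to vehicle treated cultures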; settings: S. cerevisiae cln2 rad14 strain, stronger effect = higher value
In short: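 Compounds are applied to the cln2 rad14 yeast strain, and growth is then compared with that of vehicle-treated cultures to give inhibition.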

[5] = NCI Yeast Anticancer Drug Screen. Data for the bub3 strain (AID 167); settings: S. cerevisiae bub3 mutant strain, stronger effect = higher value
In short: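 Screening used yeast with an engineered genetic alteration affecting cell cycle control. Compound-exposed cultures were compared with vehicle cultures, and reduced growth was taken as inhibition.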

[6] = NCI Yeast Anticancer Drug Screen. Data for the mlh1 rad18 strain (AID 175); settings: S. cerevisiae mlh1 rad18 strain growth inhibition, stronger effect = higher value
In short: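 Read-out is yeast growth inhibition, calculated against vehicle-only controls. The compound was applied to a strain engineered with DNA damage repair alterations.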

[7] = at 5.0 µM (retest, dose inferred, filed as 0.5)
[8] = at 50.0 µM (retest, dose inferred, filed as 5.0)

Compound: COc1ccc(-c2cscc2N)cc1
- growth inhibition [1, 7]: -7%
- growth inhibition [1, 8]: 72% (active)
- growth inhibition ([1]; at 50.0 µM): 67.5%
- growth inhibition [2, 7]: -15%
- growth inhibition [2, 8]: 46%
- growth inhibition ([2]; at 50.0 µM): 87.2% (active)
- growth inhibition [3, 7]: -9%
- growth inhibition [3, 8]: 38%
- growth inhibition ([3]; at 50.0 µM): 51.9%
- growth inhibition [4, 7]: -6%
- growth inhibition [4, 8]: 89% (active)
- growth inhibition ([4]; at 50.0 µM): 46.1%
- growth inhibition [5, 7]: -19%
- growth inhibition [5, 8]: 91% (active)
- growth inhibition ([5]; at 50.0 µM): 92.2% (active)
- growth inhibition [6, 7]: -1%
- growth inhibition [6, 8]: 56%
- growth inhibition ([6]; at 50.0 µM): 89% (active)

Compound: CCN(CC)CCOC(=O)Cc1cccc2c(=O)cc(-c3cccs3)oc12
- growth inhibition [1, 7]: 18%
- growth inhibition [1, 8]: 17%
- growth inhibition ([1]; at 50.0 µM): 18.7%
- growth inhibition [2, 7]: 9%
- growth inhibition [2, 8]: 16%
- growth inhibition ([2]; at 50.0 µM): -9.35%
- growth inhibition [3, 7]: 14%
- growth inhibition [3, 8]: 18%
- growth inhibition ([3]; at 50.0 µM): -16.4%
- growth inhibition [4, 7]: 17%
- growth inhibition [4, 8]: 17%
- growth inhibition ([4]; at 50.0 µM): 8.25%
- growth inhibition [5, 7]: 4%
- growth inhibition [5, 8]: 14%
- growth inhibition ([5]; at 50.0 µM): -20.6%
- growth inhibition [6, 7]: 10%
- growth inhibition [6, 8]: 16%
- growth inhibition ([6]; at 50.0 µM): -36%

Compound: CNC(=O)c1ccc(OC)cc1C1(O)c2ccccc2CCc2ccccc21
- growth inhibition [1, 7]: 40%
- growth inhibition [1, 8]: 64%
- growth inhibition ([1]; at 50.0 µM): 58.6%
- growth inhibition [2, 7]: 34%
- growth inhibition [2, 8]: 49%
- growth inhibition ([2]; at 50.0 µM): 45%
- growth inhibition [3, 7]: 36%
- growth inhibition [3, 8]: 78% (active)
- growth inhibition ([3]; at 50.0 µM): 80.5% (active)
- growth inhibition [4, 7]: 27%
- growth inhibition [4, 8]: 49%
- growth inhibition ([4]; at 50.0 µM): 46.4%
- growth inhibition [5, 7]: 37%
- growth inhibition [5, 8]: 87% (active)
- growth inhibition ([5]; at 50.0 µM): 58.8%
- growth inhibition [6, 7]: 46%
- growth inhibition [6, 8]: 76% (active)
- growth inhibition ([6]; at 50.0 µM): 58.8%

Compound: O=c1cccccc1[O-].O=c1cccccc1[O-].O=c1cccccc1[O-].[Sm+3]
- growth inhibition [1, 7]: 33%
- growth inhibition [1, 8]: 33%
- growth inhibition ([1]; at 50.0 µM): 91.7% (active)
- growth inhibition [2, 7]: 19%
- growth inhibition [2, 8]: 19%
- growth inhibition ([2]; at 50.0 µM): 92.5% (active)
- growth inhibition [3, 7]: 21%
- growth inhibition [3, 8]: 21%
- growth inhibition ([3]; at 50.0 µM): 90.5% (active)
- growth inhibition [4, 7]: 17%
- growth inhibition [4, 8]: 17%
- growth inhibition ([4]; at 50.0 µM): 90.2% (active)
- growth inhibition [5, 7]: 11%
- growth inhibition [5, 8]: 11%
- growth inhibition ([5]; at 50.0 µM): 93% (active)
- growth inhibition [6, 7]: 14%
- growth inhibition [6, 8]: 14%
- growth inhibition ([6]; at 50.0 µM): 90.4% (active)

Compound: CCOC(=O)/C=C(\C)OCC
- growth inhibition [1, 7]: -5%
- growth inhibition [1, 8]: 25%
- growth inhibition ([1]; at 50.0 µM): 16.3%
- growth inhibition [2, 7]: -3%
- growth inhibition [2, 8]: 2%
- growth inhibition ([2]; at 50.0 µM): 6.1%
- growth inhibition [3, 7]: -4%
- growth inhibition [3, 8]: 3%
- growth inhibition ([3]; at 50.0 µM): 7.25%
- growth inhibition [4, 7]: -1%
- growth inhibition [4, 8]: 4%
- growth inhibition ([4]; at 50.0 µM): 76% (active)
- growth inhibition [5, 7]: -5%
- growth inhibition [5, 8]: -4%
- growth inhibition ([5]; at 50.0 µM): 38.9%
- growth inhibition [6, 7]: -5%
- growth inhibition [6, 8]: 7%
- growth inhibition ([6]; at 50.0 µM): 10.4%

Compound: O=c1[nH]c2ccccc2nc1CBr
- growth inhibition [1, 7]: 5%
- growth inhibition [1, 8]: 95% (active)
- growth inhibition ([1]; at 50.0 µM): 30.9%
- growth inhibition [2, 7]: 16%
- growth inhibition [2, 8]: 99% (active)
- growth inhibition ([2]; at 50.0 µM): 71.2% (active)
- growth inhibition [3, 7]: 8%
- growth inhibition [3, 8]: 98% (active)
- growth inhibition ([3]; at 50.0 µM): 91.2% (active)
- growth inhibition [4, 7]: 0%
- growth inhibition [4, 8]: 95% (active)
- growth inhibition ([4]; at 50.0 µM): 1.85%
- growth inhibition [5, 7]: 14%
- growth inhibition [5, 8]: 98% (active)
- growth inhibition ([5]; at 50.0 µM): 90.2% (active)
- growth inhibition [6, 7]: 16%
- growth inhibition [6, 8]: 99% (active)
- growth inhibition ([6]; at 50.0 µM): 91.1% (active)

Compound: c1ccc(-c2cnc3nc4ccccc4nc3n2)cc1
- growth inhibition [1, 7]: -7%
- growth inhibition [1, 8]: 89% (active)
- growth inhibition ([1]; at 50.0 µM): 94.9% (active)
- growth inhibition [2, 7]: 4%
- growth inhibition [2, 8]: 76% (active)
- growth inhibition ([2]; at 50.0 µM): 50.6%
- growth inhibition [3, 7]: 12%
- growth inhibition [3, 8]: 73% (active)
- growth inhibition ([3]; at 50.0 µM): 95.8% (active)
- growth inhibition [4, 7]: -11%
- growth inhibition [4, 8]: 3%
- growth inhibition ([4]; at 50.0 µM): 36.5%
- growth inhibition [5, 7]: 16%
- growth inhibition [5, 8]: 77% (active)
- growth inhibition ([5]; at 50.0 µM): 92% (active)
- growth inhibition [6, 7]: 7%
- growth inhibition [6, 8]: 93% (active)
- growth inhibition ([6]; at 50.0 µM): 89.5% (active)

Compound: Cc1cc2cc3c(c(C(=O)O)c2o1)C(=O)c1ccc2ccccc2c1C3
- growth inhibition [1, 7]: 15%
- growth inhibition [1, 8]: 99% (active)
- growth inhibition ([1]; at 50.0 µM): 98.2% (active)
- growth inhibition [2, 7]: 24%
- growth inhibition [2, 8]: 99% (active)
- growth inhibition ([2]; at 50.0 µM): 99.5% (active)
- growth inhibition [3, 7]: 19%
- growth inhibition [3, 8]: 99% (active)
- growth inhibition ([3]; at 50.0 µM): 99.5% (active)
- growth inhibition [4, 7]: 14%
- growth inhibition [4, 8]: 99% (active)
- growth inhibition ([4]; at 50.0 µM): 99.2% (active)
- growth inhibition [5, 7]: 14%
- growth inhibition [5, 8]: 99% (active)
- growth inhibition ([5]; at 50.0 µM): 99.6% (active)
- growth inhibition [6, 7]: 20%
- growth inhibition [6, 8]: 99% (active)
- growth inhibition ([6]; at 50.0 µM): 99.4% (active)

Compound: O=C(O)C1CC2C3(Cl)C(Cl)=C(Cl)C(Cl)C2(CC1c1c2ccc(=O)c(O)c-2oc2c(O)c(O)ccc12)C3(Cl)Cl (configuration not stated)
- growth inhibition [1, 7]: 5%
- growth inhibition [1, 8]: 96% (active)
- growth inhibition ([1]; at 50.0 µM): 49.9%
- growth inhibition [2, 7]: 21%
- growth inhibition [2, 8]: 97% (active)
- growth inhibition ([2]; at 50.0 µM): 49.6%
- growth inhibition [3, 7]: 3%
- growth inhibition [3, 8]: 97% (active)
- growth inhibition ([3]; at 50.0 µM): -0.25%
- growth inhibition [4, 7]: 9%
- growth inhibition [4, 8]: 93% (active)
- growth inhibition ([4]; at 50.0 µM): 53.2%
- growth inhibition [5, 7]: -2%
- growth inhibition [5, 8]: 96% (active)
- growth inhibition ([5]; at 50.0 µM): 46.2%
- growth inhibition [6, 7]: 4%
- growth inhibition [6, 8]: 95% (active)
- growth inhibition ([6]; at 50.0 µM): 51.5%
